Laboratory results reported in paper PMC4336329 (PLoS ONE, 2015).
Screen size: about 310,000 compounds; about 14,000 (4.5%) showed an effect of 50% or more. The effect is printed as a negative number. This excerpt belongs to a sample that is enriched for strong results.

target: human ether-à-go-go-related gene (hERG) potassium channel (human, UniProt Q12809); assay: primary screen, population patch clamp on CHO cells stably expressing hERG; higher = less effect of the substance
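Further: peak tail current of the secondary pulse compared with the same well before compound.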

Chain of human ether-à-go-go-related gene (hERG) potassium channel (Q12809 whole entry, looked up): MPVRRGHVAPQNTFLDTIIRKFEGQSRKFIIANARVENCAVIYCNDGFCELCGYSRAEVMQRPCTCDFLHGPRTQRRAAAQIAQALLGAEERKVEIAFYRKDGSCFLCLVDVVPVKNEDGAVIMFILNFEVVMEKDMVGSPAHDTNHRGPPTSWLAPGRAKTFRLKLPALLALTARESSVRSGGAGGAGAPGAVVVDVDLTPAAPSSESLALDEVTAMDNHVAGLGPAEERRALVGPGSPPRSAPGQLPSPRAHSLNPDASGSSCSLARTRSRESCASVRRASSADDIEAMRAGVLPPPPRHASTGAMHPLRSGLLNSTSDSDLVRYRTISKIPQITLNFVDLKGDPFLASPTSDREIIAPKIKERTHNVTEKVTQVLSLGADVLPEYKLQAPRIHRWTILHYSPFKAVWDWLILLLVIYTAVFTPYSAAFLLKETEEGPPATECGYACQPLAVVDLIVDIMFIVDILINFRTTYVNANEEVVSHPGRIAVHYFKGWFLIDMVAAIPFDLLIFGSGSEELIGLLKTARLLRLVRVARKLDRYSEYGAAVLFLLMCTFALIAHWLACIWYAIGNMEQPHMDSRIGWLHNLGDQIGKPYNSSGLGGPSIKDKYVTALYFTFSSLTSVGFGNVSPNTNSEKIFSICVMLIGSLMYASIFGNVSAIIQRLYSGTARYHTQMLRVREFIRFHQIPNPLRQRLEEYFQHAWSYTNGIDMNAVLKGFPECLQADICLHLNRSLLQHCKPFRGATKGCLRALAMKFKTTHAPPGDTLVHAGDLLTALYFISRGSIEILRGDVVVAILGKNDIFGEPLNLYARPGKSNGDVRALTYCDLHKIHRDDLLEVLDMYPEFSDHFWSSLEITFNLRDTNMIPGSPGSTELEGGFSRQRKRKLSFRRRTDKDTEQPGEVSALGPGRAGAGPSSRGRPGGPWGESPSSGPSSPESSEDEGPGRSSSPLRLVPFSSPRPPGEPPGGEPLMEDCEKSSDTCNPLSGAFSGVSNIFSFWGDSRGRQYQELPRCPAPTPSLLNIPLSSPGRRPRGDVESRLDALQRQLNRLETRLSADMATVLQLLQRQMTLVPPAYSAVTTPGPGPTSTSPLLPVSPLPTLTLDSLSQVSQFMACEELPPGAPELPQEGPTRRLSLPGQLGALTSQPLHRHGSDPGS

Structure (SMILES) | hERG current change (%, negative = inhibition) at 10uM [%]
CCCn1c(=N)c(C(=O)NC2CCCC2)cc2c(=O)n3cccc(C)c3nc21 | -77.4
Cc1ccc2nc(-c3ccccc3)cc(C(=O)NCCCn3ccnc3)c2c1 | -40.7
CCOC(=O)C1CCCN(CCC(=O)Nc2ccc(Br)c(C)c2)C1.Cl (centres unmarked) | -36.1
COc1cccc(CC2(CO)CCCN(Cc3ccc(CO)o3)C2)c1 (centres unmarked) | -7.04
O=C(Nc1ccc(S(=O)(=O)N2CCCCC2)cc1)c1ccc(=O)[nH]c1 | 7.49
O=C(NCCN1CCOCC1)c1sc2ccccc2c1Cl | -6.21
CN(C)NC1CC(=O)N(c2ccccc2)C1=O (centres unmarked) | 15.9
O=C(CN1CCCCC1)N/N=C/c1ccc(Cl)cc1 | -66.9
CNC(=O)/C(=C\C=C\c1ccccc1)NC(=O)c1ccc([N+](=O)[O-])cc1 | -77.6
O=C(Nc1ccccc1Oc1ccccc1)C1CCCC1 | 6.32
O=C(C1CCN(S(=O)(=O)c2ccccc2)CC1)N1CCN(Cc2ccc3c(c2)OCO3)CC1 | -28.9
O=C(c1cccc([N+](=O)[O-])c1)n1nc(-c2ccccc2)nc1NCc1ccccc1 | 9.75
Cc1nc2ccccn2c1C(=O)CSc1ccc(Cl)cc1Cl | -4.24
COc1ccc(C2C3=C(CC(C)(C)CC3=O)Oc3ncn(CCCn4ccnc4)c(=N)c32)cc1 (centres unmarked) | -16.6
COc1ccc(CN2CCC(C(=O)N3CCN(c4ccccc4F)CC3)CC2)cc1OC | -37
COCCn1c(-c2ccco2)nc2nc3ccccc3nc21 | 2.99
CC(=O)c1cccc(CN2CCN(Cc3ccccc3)C(CCO)C2)c1 (centres unmarked) | -1.84
COc1cccc(CN2CCC(n3nccc3NC(=O)CCCc3ccccc3)CC2)c1 | -71.3
CCOC(=O)C1CCCN(CCC(=O)Nc2ccc(C)cc2)C1.Cl (centres unmarked) | -30.4
CCOC(=O)C1CCCN(CCC(=O)Nc2c(C(=O)OC)[nH]c3cc(OC)ccc23)C1 (centres unmarked) | -59.6
Cc1ccc2c(c1)C(c1ccccc1)N(C(=O)c1ccc(S(=O)(=O)N3CCOCC3)cc1)CC(=O)N2 (centres unmarked) | -19.1

Structure (SMILES) | hERG current change (%, negative = inhibition) at 10uM [%]
CCC(CO)NC(=O)c1cccc(S(=O)(=O)N2c3ccccc3CC2C)c1 (centres unmarked) | 2.65
COc1ccc(CNC(=O)c2ccc(N3CCOCC3)c([N+](=O)[O-])c2)cc1 | -52.1
O=C(/C=C/c1nc2ccccc2s1)N1CCCCCC1 | -0.709
O=C(c1cc([N+](=O)[O-])cc([N+](=O)[O-])c1)N1CCCc2ccccc21 | -16.3
COc1ccc(F)c(CN2CCC(n3nccc3NC(=O)CCCc3ccccc3)CC2)c1 | -86.7
COc1cccc(Nc2ccc(C(=O)O)cc2N)c1 | 11.3
CS(=O)(=O)N(CC(=O)Nc1ccccc1-c1ccccc1)c1ccccc1 | -0.135
O=[N+]([O-])c1ccc(-c2nc(NCC3CCCO3)c3ccccc3n2)cc1 (centres unmarked) | 12.3
CC(=O)OC(C)C(=O)NS(=O)(=O)c1ccc(C)cc1 (centres unmarked) | 12.3
Br.CCCCCCCCCn1ccc(=N)cc1 | -66
CC(C)(C)NCC(O)CON=C1c2ccccc2-c2ccccc21 (centres unmarked) | -28.5
CC(C)Cn1cnc2c(c(-c3ccccc3)c(-c3ccccc3)n2Cc2ccco2)c1=N | -73.3
CCOC(=O)CSc1nc2cc(C(=O)NCC3CCCO3)ccc2c(=O)n1Cc1ccco1 (centres unmarked) | -39.3
Cc1ccc(N2C(=O)CC(Sc3cccs3)C2=O)cc1 (centres unmarked) | 12
Cc1ccc(-c2nn(C)c(=O)c3ccccc23)cc1S(=O)(=O)N1CCCC1 | -40.6
Nc1nc(-c2ccc(Cl)cc2)nnc1-c1ccc(Br)cc1 | 41
CC1CN(Cc2ccccc2)c2nc3c(c(=O)n(CC(=O)O)c(=O)n3C)n2C1 (centres unmarked) | 18.8
COc1cccc(-c2ccc3nnc(SCC(=O)N4CCOCC4)n3n2)c1 | -6.27
O=[n+]1c2c(n([O-])c3cc(F)c(F)cc31)CCCC2 | 10.2
O=C(O)c1cn(Cc2ccccc2)c2ccccc2c1=O | -79.3
